Data as given in PubChem BioAssay AID588342 (National Center for Advancing Translational Sciences (NCATS), 2011).
The whole screen tested about 360,000 compounds, of which about 25,000 (6.9%) were called active. Another 9% or so got no clear call; they are omitted. Calls follow the shape of the dose curve; as a rule, active = well fitted inhibition curve with a large enough effect; inconclusive = small, poorly fitted or top-dose-only effect; inactive = flat fitted curve, though single readings scatter. The list comes from a sample in which actives are over-represented; it also holds similar structures and randomly drawn compounds. A call without a number means that no potency is given here.

Molecular target: Luciferin 4-monooxygenase (Photinus pyralis) (UniProt P08659)
Test: qHTS profiling assay for firefly luciferase inhibitor/activator using purifed enzyme and Km concentrations of substrates (counterscreen for miR-21 project); also: nearly all actives have a fitted effect of over 55% in size
Conditions: purified FLuc, luminescence inhibition; series mostly up to 57.5 µM
How it was run: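 Purified P. pyralis luciferase, 10 nM final, with Km-level 10 uM D-luciferin and 10 uM ATP in 50 mM Tris acetate pH 7.5, 10 mM Mg acetate, 0.01% Tween-20, 0.05% BSA; 6-point qHTS titration about 60 µM downward; luminescence read.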
Potency is read from the fitted curve at half-maximal effect.

Chain of Luciferin 4-monooxygenase (Photinus pyralis) (P08659 whole entry, looked up): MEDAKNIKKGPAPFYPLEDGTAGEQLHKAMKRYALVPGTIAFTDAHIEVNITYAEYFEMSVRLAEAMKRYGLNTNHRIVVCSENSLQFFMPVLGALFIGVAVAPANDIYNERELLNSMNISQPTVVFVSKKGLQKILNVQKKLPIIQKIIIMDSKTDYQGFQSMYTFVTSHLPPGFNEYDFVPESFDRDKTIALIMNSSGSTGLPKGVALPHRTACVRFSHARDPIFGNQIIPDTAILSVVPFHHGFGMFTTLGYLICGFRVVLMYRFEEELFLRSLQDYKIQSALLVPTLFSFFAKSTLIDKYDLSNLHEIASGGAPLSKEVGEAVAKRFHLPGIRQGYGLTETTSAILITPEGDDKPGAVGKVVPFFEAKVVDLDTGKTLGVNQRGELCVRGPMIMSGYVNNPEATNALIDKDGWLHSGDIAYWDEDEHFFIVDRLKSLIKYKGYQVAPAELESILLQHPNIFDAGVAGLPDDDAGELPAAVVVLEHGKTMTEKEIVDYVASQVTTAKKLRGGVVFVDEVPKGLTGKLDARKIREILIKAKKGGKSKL

SMILES | Potency
O=C(CCN1C(=O)C2C3CCC(C3)C2C1=O)Nc1ccc(Cl)cc1Cl (stereo not given) | inactive
O=C1N(Cc2ccccc2)c2ccc(Cl)cc2C1(O)c1c[nH]c2ccccc12 (stereo not given) | inactive
Cc1cccc(NS(=O)(=O)c2ccc(-c3cnc(C4CC4)o3)cc2)c1 | inactive
COc1ccc(-c2cc(=O)oc3cc(OCC(=O)N(C)C4CCS(=O)(=O)C4)ccc23)cc1 (stereo not given) | inactive
O=C(CCCCn1c(=O)c2ccccc2n(CC(=O)Nc2cccc(C(F)(F)F)c2)c1=O)NCc1ccc2c(c1)OCO2 | inactive
CN(CC(=O)Nc1ccc(F)cc1)CC(=O)N1CCCCC1 | inactive
COc1cc2c(cc1OC)C(COc1ccc(F)cc1)N(C(=O)c1ccccc1F)CC2 (stereo not given) | inactive
Cn1c(=O)c2c(ncn2CC(=O)Nc2cccc(C(F)(F)F)c2)n(C)c1=O | inactive
CCOc1ccc(-n2c(SCC(N)=O)nnc2-c2ccco2)cc1 | inactive
COc1ccc(-n2ccnc(NCCc3ccc(Cl)cc3)c2=O)cc1OC | inactive
Cc1cc(=O)n2[nH]c(-c3cccc(Cl)c3)cc2n1 | 15.1 µM (active)
COc1cc(OC)c(C(=O)Nc2ccccc2-c2ccccc2)cc1OC | inactive
Cc1c(CNC(C)c2ccccc2)c(C(=O)O)c(C)n1Cc1c(F)cccc1Cl (stereo not given) | inactive
O=C(NCCS(=O)(=O)NCc1ccc(F)cc1)c1ccccc1 | inactive
COc1ccc(NC(=O)C(c2ccccc2)N2Cc3ccccc3C2=O)cc1 (stereo not given) | inactive
COc1ccc(CCc2nc(-c3cccs3)no2)cc1 | 19 µM (active)
Cc1ccc(NC(=O)c2cccs2)cc1S(=O)(=O)N(C)C | 15.1 µM (active)
O=C(Cn1cnc([N+](=O)[O-])n1)NCCc1ccccc1 | inactive
COCCN(C(=O)CCC(=O)Nc1nccs1)C(C(=O)NCCC(C)C)c1ccc(F)cc1 (stereo not given) | inactive
Cn1c(=O)nc2n(-c3ccc(Br)cc3)c3cccc(Cl)c3cc-2c1=O | inactive
Cn1ccnc1SCC(=O)Nc1ccc2c(c1)OCCO2 | 23.9 µM (active)
COCn1c(COc2ccccc2)nc2ccccc21 | 16.9 µM (active)
CCC(CC)c1nn2cc(-c3ccccc3)nc2s1 | 0.269 µM (active)
O=C(COC(=O)c1ccco1)NCc1ccc(Cl)cc1 | inactive
CN(CC(=O)NCC(c1ccccc1)N1CCCC1)S(=O)(=O)c1ccc(Cl)cc1 (stereo not given) | inactive
COc1ccc2oc(-c3ccc(C)c(NC(=O)c4sc5ccccc5c4Cl)c3)nc2c1 | inactive
Cc1nn(Cc2ccccc2)c(C)c1CNC(=O)c1ccc(F)c(S(=O)(=O)N2CCOCC2)c1 | inactive
COC(=O)c1ccc2c(c1)N(CC(=O)Nc1ccc(C)c(C)c1)C(=O)c1ccccc1S2 | inactive
COc1ccc(Cl)cc1N(C)C(=O)c1cc2c(=O)oc3ccc(C)cc3c2s1 | inactive
CCc1ccc(NC(=O)CCCc2nnc3n(CCCOC)c(=O)c4sccc4n23)cc1 | inactive
